As usually defined, the inhibition is how much of the control response was suppressed.

Among all 1,100 compounds or so, about 1,000 (91%) were called active. The set was probably picked from earlier hits. Only a sample is shown. A number with no mark means an inactive call.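 How the source made its calls: active means inhibition above 3 SD of the buffer control wells (cut at about 41% in these data); inactive means the rest.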

The text below walks through data of PubChem BioAssay AID602282 (Johns Hopkins Ion Channel Center, 2012).

The nature of this test: reduced carbachol calcium response, RGS4-induced M3R cells, confirmation, RGS4 activator project, cell-based, HEK293 M3R/RGS4 inducible, calcium flux, duplicate (AID 602282).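 Further: signal is the integrated peak-minus-minimum Fluo4 fluorescence over baseline ratio.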 The settings on record: carbachol calcium flux Fluo4, at 10 µM, active compounds read high. Background: Calcium assays in cells follow changes in intracellular calcium, usually with a dye or a luminescent sensor.
With `CN(C)CCOc1ccc(Cl)cc1C(C)(C)C`, the inhibition is 81.5% (active). `CCCN(CCc1ccccc1)C1CCc2c(O)cccc2C1` (stereo not given): the inhibition is 78% (active). The value for `O=C(c1cccs1)C1C(c2ccc(Br)cc2)NC(=S)NC1(O)C(F)(F)F` (stereo not given) was 93.5% (active). Regarding `Cc1ccccc1C(OCCN(C)C)C1CCCCC1` (stereo not given), the inhibition is 91% (active).

Consider `COc1ccc(/C=C(\C#N)c2c[nH]c3ccccc23)cc1`, for which the inhibition is 85% (active). The value for `CN(C)S(=O)(=O)N1CCC(Oc2cccc(C(=O)NCCCC3CCCC3)c2)CC1` was 78.5% (active); that for `O=S(=O)(c1ccc(Br)cc1)n1ccc2ccccc21` was 80.5% (active). The value for `CN1CCN(C(=O)N2c3ccccc3CCc3ccccc32)CC1` was 90.5% (active).

For `Cc1ccnc(SCCn2c(N(C)Cc3ccccc3)nc3c2c(=O)n(C)c(=O)n3C)n1`, the inhibition is 62% (active). The value for `COc1cccc(/C=N/Nc2cc(C)nc(-c3ccccc3O)n2)c1O` was 93.5% (active). Consider `Cc1ccc(N2C(=O)CC(Nc3cccc4ccccc34)C2=O)cc1` (stereo not given), for which the inhibition is 0% [the number is a placeholder, only the call stands]. The value for `COc1ccc(C(=O)NC2CCCc3c2cnn3-c2cccc(C)c2C)c(OC)n1` (stereo not given) was 91% (active); that for `CC(C)C(c1nnnn1CCc1ccccc1)N1CCN(C(=O)c2ccco2)CC1` (stereo not given) was 87.5% (active); that for `C#CC(CCN1CCCCC1)(OC)c1ccccc1` (stereo not given) was 93% (active). On to `COc1cccc(-c2cc3nc4c(c(N5CCC6(CC5)OCCO6)n3n2)CCCC4)c1`, for which the inhibition was 56.5% (active). For the molecule `N=c1c2c3c(sc2nc2n1CCCCC2)CCCC3`, the inhibition is 87% (active). The value for `CCCCCC(O)(CCN1CCCCC1)c1ccccc1` (stereo not given) was 93% (active); that for `CCc1ccccc1NC(=O)[C@@H]1CCC(=O)N1C1OC(=O)c2c1ccc(OC)c2OC` (stereo not given in full) was 0% [the number is a placeholder, only the call stands]; that for `Cc1ccc(SCC(=O)c2cc(C)c(OC(=S)N(C)C)c(C)c2)cc1` was 88.5% (active). The value for `COC(=O)c1ccc(CN2CCC(CO)(Cc3ccc(OC)cc3)CC2)cc1` was 92% (active); that for `CCC1C=C(c2ccccc2)C=CN=C1N(CC)CC` (stereo not given) was 84% (active); that for `CN(C)c1ccc(/C=C2\NC(=S)N(Cc3ccccc3)C2=O)cc1` was 79.5% (active).

With `CCOC(=O)C1=C(NC(=S)NC(=O)c2ccccc2)c2ccccc2CC1(C)C`, the inhibition was 92% (active). For `COc1ccc(-c2cc(C(=O)N(C)Cc3ccccc3)c3ccccc3n2)cc1`, the inhibition is 88.5% (active).

In the case of `CCc1c(C)sc(NC(=O)c2ccc(Br)o2)c1C(=O)OC`, the inhibition was 69.5% (active). The value for `CCOc1ccc(C(CC(=O)O)NC(=O)COc2ccccc2)cc1` (stereo not given) was 0% [the number is a placeholder, only the call stands]; that for `Cc1oc2c(F)c(F)c(F)c(F)c2c1S(=O)(=O)Nc1cccc(C(F)(F)F)c1` was 92% (active); that for `Cc1nn(C)cc1N1C(=O)c2cccc3c(N)ccc(c23)C1=O` was 97.5% (active).

For the molecule `COc1cc(/C=C(\C#N)c2nc3ccccc3[nH]2)ccc1O`, the inhibition is 80.5% (active).

On to `O=C(CN1CCCCCC1)Nc1ccc(S(=O)(=O)N2CCCCC2)cc1`, for which the inhibition was 65% (active). The value for `COc1ccc(C(=O)Nc2nc(-c3ccc(S(=O)(=O)N4CCOCC4)cc3)cs2)cc1` was 85.5% (active); that for `Cc1ccc(OS(=O)(=O)c2ccc(-c3csc(C)n3)s2)c(C)c1` was 82% (active); that for `Cc1ccc(C)c(N2CCN(C(=O)CCCCCn3c(=S)[nH]c4ccc(N5CCOCC5)cc4c3=O)CC2)c1` was 92% (active). The value for `Cc1cccc(-c2nc3ccc(C(=O)NCCN4CCN(C)CC4)cc3nc2-c2cccc(C)c2)c1` was 93.5% (active); that for `Oc1ccccc1N1CCN(c2ncnc3sc(-c4ccccc4)cc23)CC1` was 87.5% (active). The value for `COc1ccccc1C(CNC(=O)c1cccc(NS(=O)(=O)c2ccc(Br)cc2)c1)N(C)C` (stereo not given) was 85% (active); that for `OCCC1CN(Cc2ccc3nsnc3c2)CCN1C1CCCC1` (stereo not given) was 82.5% (active); that for `O=C(Cn1c(N2CCN(C/C=C/c3ccccc3)CC2)nc2ccccc21)c1ccccc1` was 91.5% (active). Take `COc1cccc(CNC(=O)CCC2CCCN(Cc3ccc(OC(F)F)cc3)C2)c1` (stereo not given): the inhibition was 74% (active).

As to `COc1ccc(CN2CCCC(C(=O)c3ccc(Cl)cc3)C2)cc1Cn1cncn1` (stereo not given), the inhibition is 93% (active). The value for `Cc1ccc(C)c(N2CCN(C(=O)CCCn3c(=O)c4cccn4c4cccnc43)CC2)c1` was 85.5% (active); that for `S=c1[nH]nc(-c2ccc(Cl)cc2)n1CC1CCCO1` (stereo not given) was 59% (active); that for `CCC1CCCCN1CCCNC(=O)c1cc2c(Cl)nc3ccccc3c2s1` (stereo not given) was 93.5% (active). The value for `COc1ccc(CN(C)C(=O)c2cc(-c3ccc(C)cc3C)nc3ccccc23)c(OC)c1OC` was 90% (active); that for `OC(CN=c1sc2ccccc2n1CC(O)COc1ccccc1)COc1ccccc1` (stereo not given) was 91.5% (active). As to `Cc1cc2oc3ccc(NCCC4CCCN4C)cc3c(=O)c2cc1C` (stereo not given), the inhibition was 91% (active). Regarding `Cc1ccc(OCCCCN2CCCCC2)c(Br)c1`, the inhibition is 0% [the number is a placeholder, only the call stands]. The value for `Cc1nc(N2CCN(c3ccccn3)CC2)c2c(C)c(C(=O)Nc3ccc(F)cc3)sc2n1` was 91% (active). The value for `CCOC(=O)c1c(NC(=O)NC(C)(C)C)sc2c1CCN(C)C2` was 0% [the number is a placeholder, only the call stands]; that for `Cc1cccc(-c2nc(Nc3ccc(O)cc3)c3ccccc3n2)c1` was 80% (active).
